The list is not random: actives were taken first. Their share in the collection is about 18%.
IL1B secr inh: blocks inflammasome-driven IL-1 beta release | THP-1 LPS/ATP IL-1B secretion, AlphaLISA, 16 h; active compounds read low | activity change, % at 57.5 µM | 4.7% of 360,000 active | AID 743279; in the data active = activity change below about -50%; inconclusive = mostly about -30% to -49%
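Secreted IL-1B measured by AlphaLISA bead assay after 16 h compound exposure of THP-1 cells; compounds (final up to 57.5 uM) added 1 h before LPS (250 ng/mL) and ATP (1.25 mM) stimulation; lower signal means less secretion.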
DT40 TDP1 CPT: DT40-hTDP1 cell growth loss with CPT; AID 686979; chicken DT40 Tdp1-/-;hTDP1 cells + 20 nM CPT, ATP luminescence, 48 h; Potency, µM (top dose mostly 46.2 µM), usual class: inhibitors; 12% of 420,000 active; note: nearly all actives have a fitted effect of over 55% in size
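Chicken DT40 Tdp1-/- cells complemented with human TDP1, 400 cells/well, exposed to compounds plus 20 nM camptothecin for at least 48 h at 37 C; viability read as ATP content by CellTiter-Glo luminescence.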
VP16 counter: inhibits Gal4-VP16 luciferase reporter, ROR gamma counter-screen; Drosophila S2 Gal4-VP16 UAS-luciferase, luminescence, 20 h; Potency, µM (highest dose often 53.6 µM), hits mostly inhibitors; 3.5% of 310,000 active; AID 2546;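 note: Gal4-VP16 expression switched on by copper sulfate through the metallothionein promoter; nearly all actives have a fitted effect of over 50% in size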
LDHA block: LDHA (human) enzyme inhibition; P00338; purified LDHA, NADH/diaphorase-resazurin fluorescence; active compounds read low; activity change, % (values are at about 110 or 230 µM); 0.15% of 480,000 active; in the data active = activity change below about -30%; inconclusive = mostly about -25% to -30%
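Resorufin fluorescence (ex540/em590), read at 0 and 20 min after diaphorase/resazurin addition, reports the NADH left after a 5 min room-temperature reaction of 2 nM human LDH5 with 0.06 mM NADH and 0.2 mM pyruvate.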
RORgamma inh: inhibitors of mouse ROR gamma transcriptional activity | P51450 | Drosophila S2 Gal4-RORgamma UAS-luciferase reporter, 20 h | Potency, µM (doses to about 53.6 µM), hits mostly inhibitors | 5.4% of 310,000 active; note: nearly all actives have a fitted effect of over 60% in size
Target sequence (P51450 whole entry, looked up, the tested form may be a part): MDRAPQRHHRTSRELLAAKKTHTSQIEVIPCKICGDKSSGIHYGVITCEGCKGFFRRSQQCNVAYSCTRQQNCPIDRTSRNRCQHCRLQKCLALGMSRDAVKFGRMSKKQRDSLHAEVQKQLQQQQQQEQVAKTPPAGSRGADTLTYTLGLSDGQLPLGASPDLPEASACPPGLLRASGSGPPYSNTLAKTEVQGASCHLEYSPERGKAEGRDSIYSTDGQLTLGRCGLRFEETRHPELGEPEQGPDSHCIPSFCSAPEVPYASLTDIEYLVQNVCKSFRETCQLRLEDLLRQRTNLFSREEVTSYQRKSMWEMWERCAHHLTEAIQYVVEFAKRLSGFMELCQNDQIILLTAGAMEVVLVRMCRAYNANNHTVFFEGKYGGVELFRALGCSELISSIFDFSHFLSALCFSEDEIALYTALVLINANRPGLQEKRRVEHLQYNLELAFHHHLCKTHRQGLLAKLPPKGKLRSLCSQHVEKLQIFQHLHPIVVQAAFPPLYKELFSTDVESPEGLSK
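Luminescence from a UAS-regulated Photinus luciferase reporter in stably transfected Drosophila Schneider cells is measured; decreased signal marks ROR gamma inhibition. Fusion expression is induced by 700 uM copper sulfate for 20 hr.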
DT40 TDP1 no CPT: qHTS for Inhibitors of human tyrosyl-DNA phosphodiesterase 1 (TDP1): qHTS in cells in absence of CPT; DT40 Tdp1-/- hTDP1 cells, no CPT, ATP luminescence, 48 h; Potency, µM (series often up to 46.2 µM), actives largely listed as inhibitors; 15% of 420,000 active; AID 686978, 2013; note: nearly all actives have a fitted effect of over 55% in size
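Camptothecin absent (DMSO only). Human TDP1-complemented DT40 knockout cells, 400 cells/well, 37 °C for minimum 48 hr; ATP measured via CellTiter-Glo, 30 min dark incubation, luminescence.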
Numbers stand for hits; 0 = inactive; ? = inconclusive; - = no result given; [ ] = remark or other dose. Unless noted, calls come from the whole dose curve; as a rule, active = well fitted curve in the direction sought with a large enough effect; inconclusive = small, poorly fitted or top-dose-only effect, or another doubt; inactive = no such curve, though single readings can be large; an effect the other way counts as inactive or inconclusive.

SMILES	IL1B secr inh	DT40 TDP1 CPT	VP16 counter	LDHA block	RORgamma inh	DT40 TDP1 no CPT
COc1ccccc1C1c2ccc3ccccc3c2Oc2ncn(CCN(C)C)c(=N)c21 (stereo unspecified)	-98	?	0	0	10µM	16µM
c1ccc(Cn2c(Cn3c(-c4cnccn4)nc4ccccc43)nc3ccccc32)cc1	0	25.9µM	-	0	-	?
Nc1c(C(=O)Nc2c(Cl)cccc2Cl)sc2nc(-c3ccncc3)ccc12	-	-	-	0	-	-
CCCCN(C)C(=O)CSc1nc2ccsc2c(=O)n1-c1ccccc1F	-	-	-	0	-	-
COc1cc(CNC(C)(C)CO)cc(Br)c1OCc1ccc(Cl)cc1Cl	?	?	?	0	0	?
CCN(CC(O)CON=C1c2ccccc2-c2ccccc21)S(=O)(=O)c1ccc(Cl)cc1 (stereo unspecified)	-62	21µM	?	0	?	15µM
O=C(N/N=C/c1cccnc1)C(O)c1ccccc1 (stereo unspecified)	0	0	0	0	0	0
CC(NC(=O)CSc1nc(CN2CCOCC2)nc2ccccc12)c1cccc2ccccc12 (stereo unspecified)	-	-	-	0	-	-
O=Nc1ccc(O)c2ncccc12	-98.2	0.581µM	5.62µM	0	1.58µM	0.92µM
CC1Sc2ccc(C(=O)NNC(=O)CSc3cccc4cccnc34)cc2NC1=O (stereo unspecified)	-	-	-	0	-	-
O=C(Cc1ccc(Cl)cc1)Nc1ccccc1N1CCN(C(=O)c2ccccc2)CC1	?	?	0	0	0	20.6µM
CCOC(=O)c1c(C)[nH]c(C)c1C(=O)Cn1nnc(-c2ccccc2C)n1	0	15µM	0	0	0	?
COc1ccc(CN2C(=O)C(CC(=O)NCc3cccc4ccccc34)CC(C(=O)N(C)C)=C2C)cc1 (stereo unspecified)	0	0	-	0	-	0
COc1cc(NC(=S)Nc2cccc(C)n2)cc(OC)c1OC	0	0	8.9µM	0	2.5µM	?
CCC(C)[C@H](NC(=O)N1CCn2c1nc1ccccc12)C(=O)NCCc1ccc(OC)c(OC)c1 (stereo partly specified)	0	14.6µM	0	0	0	16.4µM
Cc1cccc(N2CCN(C(=O)c3cnn(-c4ccc(F)cc4F)c3C3CCN(C(=O)OC(C)(C)C)CC3)CC2)c1C	-	21µM	-	0	-	21µM
CCN(C[C@H]1N[C@@](Cc2ccccc2)(C(=O)OC)[C@H]2C(=O)N(Cc3ccccc3)C(=O)[C@@H]12)S(=O)(=O)c1ccc(F)cc1	0	18µM	-	0	-	?
CCCCCCCCN1C(=O)[C@H](CC(=O)NCc2ccc(C)o2)C[C@@]2(C(=O)OCC)CCC=C12	-	?	-	0	-	16.4µM
Cc1noc(N)c1C1(O)C(=O)N(C(C)C)c2ccccc21 (stereo unspecified)	0	0	0	0	0	0
CCCCCCn1nc(C(=O)OCC(=O)Nc2cc(C)on2)c2ccccc2c1=O	-	-	-	0	-	-
CC1CC(C)CN(S(=O)(=O)c2ccc(C(=O)Nc3nnc(-c4cccs4)o3)cc2)C1 (stereo unspecified)	0	6.31µM	0.501µM	0	0.251µM	5.01µM
O=C(O)C(c1c[nH]c2cc(OCc3ccccc3)ccc12)N1CCN(Cc2ccccc2)CC1 (stereo unspecified)	-	-	-	0	-	-
CC(Oc1ccccc1)c1nc(-c2cccc(Br)c2)no1 (stereo unspecified)	-	-	-	0	-	-
O=C(N/N=C\c1ccc([N+](=O)[O-])o1)C1COc2ccccc2O1 (stereo unspecified)	0	7.3µM	?	0	0	6.5µM
N#Cc1cnc2ccccc2c1N1CCCCCC1	-	-	-	0	-	-
SMILES	IL1B secr inh	DT40 TDP1 CPT	VP16 counter	LDHA block	RORgamma inh	DT40 TDP1 no CPT
CC(=O)c1ccc(NC(=S)NCCc2cccc(Cl)c2)cc1	0	?	?	0	18µM	?
COc1ccc(N2CCN(C(=O)c3cccc(S(=O)(=O)N4CCc5ccccc54)c3)CC2)cc1	0	?	-	0	-	15µM
CCCc1nc2ccc(Cl)cn2c1Cc1ccccc1OC	0	7.3µM	-	0	-	12µM
CCOc1ccc(/C(O)=C2\C(=O)C(=O)NC2c2ccc(Cl)cc2)cc1 (stereo unspecified)	-	-	-	0	-	-
O=C(NC1CCCc2ccccc21)c1cc(Cl)nc(Cl)c1 (stereo unspecified)	-	-	-	0	-	-
CC(C)c1nc2ccccc2n1CC(O)COC1CCCCC1 (stereo unspecified)	0	?	0	0	0	16µM
COc1ccc(NC(=O)c2nc[nH]c2C(=O)N2CCN(c3ccccc3)CC2)cc1	0	0	11.2µM	0	5.62µM	?
O=C(Cn1c(=O)c2c(ncn2C2CCCC2)n(Cc2ccccc2)c1=O)NCc1ccc(F)cc1	-	-	-	0	-	-
CCOC(=O)c1cn(CC#N)c2cc(F)c(F)cc2c1=O	0	0	0	0	0	0
CC(C)CCn1nc(C(=O)Nc2nc3c(s2)CCCC3)c2ccccc2c1=O	-	26µM	?	0	0[10 µM]	18µM
Cc1cccc(Cn2c(SCc3ccc(C(=O)NCc4ccccc4F)cc3)nc3ccncc32)c1	-	?	-	0	-	23µM
CC(=O)Nc1ccc2oc(-c3cc(C)cc(C)c3)nc2c1	-	-	-	0	-	-
O=C(CCc1cccs1)Nc1cccc(C(=O)N2CCCC2)c1	-	-	-	0	-	-
Cc1cccc(N2CCN(C(=O)CN3C(=O)CSc4c3c(C)nn4-c3ccccc3)CC2)c1C	-	?	-	0	-	?
O=c1cc(NCCc2ccccc2)c2ccccc2o1	-58.7	10.3µM	0	0	?	8.2µM
O=C(NCc1cccc(C(F)(F)F)c1)C1CC(c2ccccc2F)=NO1 (stereo unspecified)	0	?	-	0	-	29.1µM
CCOC(=O)Cn1c(=O)c2c(nc(-n3nc(C)cc3C)n2CC)n(C)c1=O	-	-	-	0	-	-
CCOc1ccc(C(=O)c2cn(CC(=O)Nc3ccc4c(c3)OCO4)c3ccc(OCC)cc3c2=O)cc1	-	?	-	0	-	3.3µM
COCCNc1nc(-c2ccc(OC)cc2)c(-c2ccc(OC)cc2)s1	0	0	0	0	11µM	?
Cc1cccn2c(=O)c3cc(C(=O)NCCc4ccccc4)c(=N)n(Cc4ccco4)c3nc12	0	21µM	0	0	0	10µM
Cn1c(Cl)nc2c1c(=O)n(Cc1ccc(Cl)cc1)c(=O)n2C	-	-	-	0	-	-
COc1ccc(C(CC(=O)Nc2ccc(OC)c(OC)c2)N2Cc3ccccc3C2=O)cc1 (stereo unspecified)	-	?	-	0	-	?
Cc1ccc(-c2cc(C(=O)N/N=C/c3c[nH]c4ccccc34)[nH]n2)cc1	0	2.31µM	?	0	0	2.59µM

From PubChem
